Screening results from PubChem BioAssay.
12-LOX inh: Primary qHTS assay for inhibitors of human arachidonate 12S-lipoxygenase (ALOX12): Round 2. Polyunsaturated fatty acid lipoxygenase ALOX12 (Homo sapiens), P18054. purified 12hLO, xylenol orange hydroperoxide absorbance. Potency, µM (series often up to 108 µM), actives largely listed as inhibitors. actives 1.1% (n = 580,000)
Target sequence (P18054 whole entry, looked up): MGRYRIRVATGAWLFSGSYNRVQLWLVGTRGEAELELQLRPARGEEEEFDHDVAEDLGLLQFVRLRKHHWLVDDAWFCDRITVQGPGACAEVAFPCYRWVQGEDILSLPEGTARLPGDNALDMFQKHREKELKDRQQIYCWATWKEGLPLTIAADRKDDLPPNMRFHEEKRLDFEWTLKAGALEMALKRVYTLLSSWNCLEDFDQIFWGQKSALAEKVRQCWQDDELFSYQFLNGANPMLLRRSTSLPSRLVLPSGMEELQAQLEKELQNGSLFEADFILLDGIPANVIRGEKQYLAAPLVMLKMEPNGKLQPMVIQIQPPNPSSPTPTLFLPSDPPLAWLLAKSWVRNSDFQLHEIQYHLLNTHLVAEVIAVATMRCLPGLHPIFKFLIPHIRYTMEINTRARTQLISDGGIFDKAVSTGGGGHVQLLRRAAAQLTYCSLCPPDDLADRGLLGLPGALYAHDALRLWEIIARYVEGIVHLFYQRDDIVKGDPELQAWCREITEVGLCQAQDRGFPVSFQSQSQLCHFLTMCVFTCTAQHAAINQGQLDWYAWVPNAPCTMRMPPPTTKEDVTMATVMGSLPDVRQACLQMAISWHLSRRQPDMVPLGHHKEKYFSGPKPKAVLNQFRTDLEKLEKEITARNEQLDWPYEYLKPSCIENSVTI
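Purified human 12hLO (150 nM final) in 25 mM Hepes, 0.01% Triton X-100, pH 7.0 was preincubated 15 min at room temperature with compound. Then 40 uM arachidonic acid was added, 30 min. Hydroperoxide was read by Fe-XO absorbance ratio 573/405 nm.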
LDHA block: qHTS assay for inhibitors of human lactate dehydrogenase; AID 1347041, 2019; L-lactate dehydrogenase A chain (Homo sapiens), P00338; actives 0.15% (n = 480,000); purified LDHA, NADH/diaphorase-resazurin fluorescence; active compounds read low; activity change, % (values are at about 110 or 230 µM); in the data active = activity change below about -30%; inconclusive = mostly about -25% to -30%
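Remaining NADH was detected by diaphorase (0.133 mg/mL) converting 37 µM resazurin to fluorescent resorufin, read at 0 and 20 minutes. The preceding 5-minute room-temperature reaction used 2 nM LDHA, 0.2 mM sodium pyruvate and 0.06 mM NADH at pH 7.4.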
Nrf2 activator: qHTS of Nrf2 Activators | AREc32 ARE-luciferase reporter (MCF7-derived line), luminescence, 24 h | Potency, µM (doses to about 46.1 µM), hits mostly activators | actives 0.31% (n = 410,000) | AID 624171, 2012; also: nearly all actives have a fitted effect of over 65% in size
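Luminescent ARE reporter assay in AREc32_Fluc cells: overnight plating at 37 deg C, 24 hr compound incubation, Steady-Glo added, 30 min RT before reading.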
A549 viability: Nrf2 qHTS screen for inhibitors: counterscreen for cytotoxicity. A549 ARE-Fluc cells, CellTiter-Fluor viability, 18-24 h. Potency, µM (highest dose often 46 µM), most hits filed as inhibitors. actives 0.16% (n = 390,000)
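Cytotoxicity counterscreen: CellTiter-Fluor fluorescence was measured in A549 ARE_Fluc cells after 18-24 h of compound exposure in a concentration series. The subsequent BugLite luminescent read reports ARE-luciferase activity.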
ERG-DNA inh: qHTS for Small Molecule Inhibitors of the ERG Ets/DNA interaction; fluorescence polarization, His-ERG Ets domain / labelled DNA; Transcriptional regulator ERG (Homo sapiens), P11308; Potency, µM (titrated, usually from 76.9 µM), usual class: inhibitors; actives 0.028% (n = 370,000); active = well fitted inhibition curve with a large enough effect in the polarisation, with a control signal flat; inconclusive = small, poorly fitted or top-dose-only effect, or effect the other way, or a change in a side signal; inactive = no such curve, though single readings can be large or run the other way; the % refers to the polarisation;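 also: polarization taken with two DNA probes labelled with fluorescein and Texas red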
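His-tagged ERG Ets domain (1 uM in the protein solution; 300mM KCl, 50mM Tris-HCl, 1mM EDTA, 1mM DTT, pH 7.5) received compound, then a probe mix of 5 nM fluorescein-DNA and 100nM Texas-615-DNA. Fluorescence polarization was read for both dyes.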
Nrf2 inh: Nrf2 qHTS screen for inhibitors; actives 2.1% (n = 360,000); A549 ARE-Fluc reporter, luciferase luminescence, 18-24 h; Potency, µM (titrated, usually from 46 µM), actives largely listed as inhibitors; also: nearly all actives have a fitted effect of over 60% in size
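Nrf2 function is reported as luminescence of an ARE-controlled luciferase in A549 cells. Compounds were tested at several concentrations, and a CellTiter-Fluor read on the same wells flagged cytotoxicity.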
Of the large screens only hits and unclear results are named; the others gave an inactive call; ! = not active in a repeat. This is a sample that favours compounds with a hit; in the whole collection about 2.7% have one here. Unless noted, calls follow the shape of the dose curve; as a rule, active = well fitted curve in the direction sought with a large enough effect; inconclusive = small, poorly fitted or top-dose-only effect, or another doubt; inactive = no such curve, though single readings can be large; an effect the other way counts as inactive or inconclusive.

N#Cc1nc(-c2ccccc2)oc1NCc1ccccc1	none (no result: Nrf2 activator, A549 viability, ERG-DNA inh, Nrf2 inh)
C/C(=N/NC(=O)C1CC1)c1ccc(C)cc1	12-LOX inh inconclusive (no result: Nrf2 activator, A549 viability, ERG-DNA inh, Nrf2 inh)
Cc1cccc(C(=O)Nc2ccc(C3(C(=O)NCCC(C)C)CCCCC3)cc2)c1	12-LOX inh 7.9µM (no result: Nrf2 activator, A549 viability, ERG-DNA inh, Nrf2 inh)
Cc1cccc(N(CC(O)CON=C2c3ccccc3-c3ccccc32)S(C)(=O)=O)c1 (stereo not given)	A549 viability inconclusive, Nrf2 inh 18µM (no result: ERG-DNA inh)
COc1ccc(CC(=O)Nc2ccc(C(=O)Nc3ccccc3C(=O)O)cc2)cc1OC	LDHA block -37.4, Nrf2 inh inconclusive
Cc1ccc(-c2cc(C(=O)Nc3ccc(C(N)=O)cc3)c3ccccc3n2)o1	12-LOX inh 7.94µM (no result: Nrf2 activator, A549 viability, ERG-DNA inh, Nrf2 inh)
COc1ccc(CC(=O)Nc2nc(-c3ccc(OC)c(OC)c3)cs2)cc1OC	A549 viability inconclusive, Nrf2 inh 15µM
CCN1CCN(c2ccc3cc(S(=O)(=O)N4CCOCC4)ccc3n2)CC1	12-LOX inh 1.8µM (no result: Nrf2 activator, A549 viability, ERG-DNA inh, Nrf2 inh)
CC1(C)CC(N2CCCC2)=CC(=[N+]2CCCCCC2)C1	12-LOX inh inconclusive
CN(C)CCCNc1c2ccccc2nc2ccccc12	12-LOX inh inconclusive, A549 viability 8.2µM, ERG-DNA inh inconclusive, Nrf2 inh 8.2µM
CSc1cccc(NS(=O)(=O)c2ccc3c(c2)oc(=O)n3C)c1	Nrf2 inh 26µM
COc1cccc(C2c3c(ncn(-c4ccc(-c5ccccc5)cc4)c3=N)Oc3ccc4ccccc4c32)c1 (stereo not given)	Nrf2 inh inconclusive (no result: 12-LOX inh, Nrf2 activator, ERG-DNA inh)
Nc1c(C(=O)O)ccc2c1C(=O)c1ccccc1C2=O	A549 viability 18µM
O=[N+]([O-])c1cc([N+](=O)[O-])c2oc(-c3ccccc3)c(Br)c2c1O	LDHA block -68, A549 viability inconclusive (no result: 12-LOX inh)
Cc1c(C)c2ccc(OCC(=O)NCc3cccnc3)cc2oc1=O	none (no result: Nrf2 activator, A549 viability, ERG-DNA inh, Nrf2 inh)
COc1ccccc1NC(=O)N1CCN(c2ccnc3cc(Cl)ccc23)CC1	Nrf2 inh 13µM
CS(=O)(=O)C1=NSC2=NC(=O)/C(=C\c3cccn3-c3ccc(Cl)cc3)C(=N)N21	12-LOX inh inconclusive, LDHA block -109
CCNc1ccc(Br)cc(C(=O)/C=C/c2ccc3c(c2)OCO3)c1=O	12-LOX inh 3.16µM, Nrf2 activator inconclusive
O=C(c1cccc(C(=O)N(c2ccccn2)C2CCCCC2)c1)N(c1ccccn1)C1CCCCC1	ERG-DNA inh inconclusive, Nrf2 inh 16µM
Cc1nc2sc3c(c2c2nc(C(=O)NCCN(C)C)nn12)CCCC3	12-LOX inh inconclusive (no result: Nrf2 activator, A549 viability, ERG-DNA inh, Nrf2 inh)
COc1ccc2c(c1)C1NC(=S)NC(C)(O2)C1C(=O)Nc1ccc(Cl)cc1 (stereo not given)	12-LOX inh 40µM
Oc1c(C=NCc2ccc(F)cc2)[nH]c2ccc(Br)c(Cl)c12	12-LOX inh 13µM (no result: LDHA block, Nrf2 activator, A549 viability, ERG-DNA inh, Nrf2 inh)
CCOc1cccc(/C=C2\NC(=S)N(c3ccccc3)C2=O)c1O	12-LOX inh inconclusive, Nrf2 activator 11µM
COc1ccc(C2CC(c3ccc4ccccc4c3)=NN2C(=O)CNC2CCCCC2)cc1 (stereo not given)	12-LOX inh 45µM, Nrf2 inh inconclusive
Cc1cccc(C(=O)N(Cc2ccc(C)o2)c2ccccn2)c1	none (no result: Nrf2 activator, A549 viability, ERG-DNA inh, Nrf2 inh)
Cc1cccc(-c2nc(C#N)c(NCc3ccccc3)o2)c1	12-LOX inh 50µM (no result: Nrf2 activator, A549 viability, ERG-DNA inh, Nrf2 inh)
COc1cccc(NC(=O)c2ccc(CN3CCc4ccccc4C3)cc2)c1	Nrf2 inh 14.6µM
NC(Cc1ccccc1)c1nnc(SCc2ccccc2)o1 (stereo not given)	12-LOX inh inconclusive (no result: Nrf2 activator, A549 viability, ERG-DNA inh, Nrf2 inh)
CC(C)[C@H](NC(=O)c1ccc([N+](=O)[O-])cc1Cl)C(=O)N1CCN(C/C=C/c2ccccc2)CC1	A549 viability inconclusive, Nrf2 inh 23µM
O=C1CCCN1c1ccc(S(=O)(=O)Nc2cccnc2)cc1	none
COc1ccc(CCN2CCC(CNC(=O)c3cnn(-c4ccc(C)cc4)c3C3CCN(C(=O)OC(C)(C)C)CC3)CC2)cc1	12-LOX inh 40µM
Cc1nc(NCc2ccco2)c2cn[nH]c2n1	Nrf2 inh 23µM
